Compound activity (PubChem BioAssay)
TGFb SMAD3 inh: blocks TGF-b signaling. HepG2 CAGA-GFP TGF-b/SMAD3 reporter, GFP fluorescence, 18 h; TGF-beta stimulated, 500 pg/mL final. Potency, µM (top dose mostly 46.1 µM), inactives show at the top dose activity, negative = inhibition, usual class: inhibitors. hit rate 1.2% among 410,000; also: potency is read from the fitted curve at half-maximal effect; % is scaled to controls: 0 for no effect and ±100 for the full control effect; nearly all actives have a fitted effect of over 65% in size
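HEPG2 CAGA-GFP, 1000 cells/well; 2 h settle, 37 C; cpd via pin tool; TGF-b 500 pg/mL final; 18 h, 37 C; GFP imaging ex488/em500-530; %Activity normalised to -TGF-b and +DMSO controls; CRC fit, curve class.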
IL1B secr inh: inflammasome signaling inhibition, IL-1 beta readout; THP-1 LPS/ATP IL-1B secretion, AlphaLISA, 16 h; active compounds read low; activity change, % at 57.5 µM; hit rate 4.7% among 360,000; AID 743279; in the data active = activity change below about -50%; inconclusive = mostly about -30% to -49%; also: % is scaled to controls: 0 for no effect and ±100 for the full control effect
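THP-1 cells pretreated 1 hr with compounds (up to 57.5 uM final), then stimulated with LPS (250 ng/mL final) plus ATP (1.25 mM final); secreted IL-1B measured by AlphaLISA after 16 hr, decreased signal indicating inhibition.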
TDP1 block: blocks human tyrosyl-DNA phosphodiesterase 1. recombinant TDP1, AlphaScreen DNA substrate cleavage. Potency, µM (highest dose often 130 µM), without a hit: at the highest dose activity change, negative = inhibition, hits mostly inhibitors. hit rate 0.28% among 350,000. AID 485290; also: potency is read from the fitted curve at half-maximal effect; % is scaled to controls: 0 for no effect and ±100 for the full control effect; nearly all actives have a fitted effect of over 40% in size
Target sequence (Q9NUW8 whole entry, looked up): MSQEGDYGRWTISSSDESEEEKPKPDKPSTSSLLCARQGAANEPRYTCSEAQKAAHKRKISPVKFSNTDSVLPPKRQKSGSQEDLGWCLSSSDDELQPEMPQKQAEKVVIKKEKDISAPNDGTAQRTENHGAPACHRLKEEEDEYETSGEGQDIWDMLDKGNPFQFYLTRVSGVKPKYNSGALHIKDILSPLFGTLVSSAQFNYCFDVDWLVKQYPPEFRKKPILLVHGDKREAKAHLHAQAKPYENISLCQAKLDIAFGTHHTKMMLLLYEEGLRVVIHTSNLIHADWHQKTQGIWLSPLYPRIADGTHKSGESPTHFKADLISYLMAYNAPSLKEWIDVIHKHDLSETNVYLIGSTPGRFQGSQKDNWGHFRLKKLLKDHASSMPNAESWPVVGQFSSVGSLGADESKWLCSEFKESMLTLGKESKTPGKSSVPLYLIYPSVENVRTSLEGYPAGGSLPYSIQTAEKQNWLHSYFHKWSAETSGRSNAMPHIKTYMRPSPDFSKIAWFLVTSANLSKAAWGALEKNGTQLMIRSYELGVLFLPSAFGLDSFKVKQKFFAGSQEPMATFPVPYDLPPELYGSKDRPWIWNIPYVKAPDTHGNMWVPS
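Signal: AlphaScreen proximity between streptavidin donor and anti-FITC acceptor beads on intact substrate. Reaction: Tdp1 1 nM, substrate 15 nM final, 5 min RT after 15 min compound preincubation.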
TDP1 cell noCPT: qHTS for Inhibitors of human tyrosyl-DNA phosphodiesterase 1 (TDP1): qHTS in cells in absence of CPT; Potency, µM (series often up to 46.2 µM), inactives show top-dose activity change, negative = growth inhibition, hits mostly inhibitors; DT40 Tdp1-/- hTDP1 cells, no CPT, ATP luminescence, 48 h; hit rate 15% among 420,000; also: potency is read from the fitted curve at half-maximal effect; % is scaled to controls: 0 for no effect and ±100 for the full control effect; nearly all actives have a fitted effect of over 55% in size
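DT40 Tdp1-/-;hTDP1 cells, no CPT (DMSO vehicle only), 400 cells/well; compounds pin-transferred; ≥48 hr, 37 °C; CellTiter-Glo 30 min RT dark, luminescence read.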
TDP1 cell CPT: growth inhibition of DT40 Tdp1-/-;hTDP1 cells with camptothecin (screen for TDP1 inhibitors) | chicken DT40 Tdp1-/-;hTDP1 cells + 20 nM CPT, ATP luminescence, 48 h | Potency, µM (top dose mostly 46.2 µM), inactives show top-dose activity change, negative = growth inhibition, usual class: inhibitors | hit rate 12% among 420,000; also: potency is read from the fitted curve at half-maximal effect; % is scaled to controls: 0 for no effect and ±100 for the full control effect; nearly all actives have a fitted effect of over 55% in size
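Chicken DT40 Tdp1-/- cells stably complemented with human TDP1 were seeded at 400 cells/well in medium containing 20 nM camptothecin, exposed to pin-transferred compounds, and grown at 37 °C for at least 48 hr. Viability was read as ATP luminescence.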
HepG2 tox: HepG2 cytotoxicity, counter-screen for TGF-b inhibitors | HepG2 CAGA-GFP viability, ATP luminescence, 18 h | Potency, µM (top dose mostly 46.1 µM), for the others: top-dose activity change, negative = cytotoxicity, usual class: cytotoxic | hit rate 0.76% among 410,000 | AID 588856; also: potency is read from the fitted curve at half-maximal effect
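CellTiter-Glo luminescence gave cytotoxicity after 18 hours at 37 degrees C. The cells were HepG2 CAGA-GFP in 1% FBS DMEM, stimulated with 500 pg/mL TGF-beta after compound addition. %Activity was normalised to no-cell wells (complete cell-killing) and DMSO (no toxicity), and curves were fitted and classified.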
An asterisk follows results filed as active; ? = inconclusive; · = no result given; [ ] = dose if it differs, or a comment. Rows were chosen to be rich in hits. Some 19% of all compounds tested hit in one or more screens of this group. Unless noted, calls follow the shape of the dose curve; as a rule, active = well fitted curve in the direction sought with a large enough effect; inconclusive = small, poorly fitted or top-dose-only effect, or another doubt; inactive = no such curve, though single readings can be large; an effect the other way counts as inactive or inconclusive.

SMILES | TGFb SMAD3 inh | IL1B secr inh | TDP1 block | TDP1 cell noCPT | TDP1 cell CPT | HepG2 tox
N#C/C(=C\c1ccccc1Cl)C(=O)Nc1ccccn1 | 12% | 13 | · | -20% | 14% | -1%
Cc1c(Cl)cccc1N/C(=N/S(=O)(=O)c1cccs1)c1ccccc1 | -27% | -24 | -6% | ? | -19% | -19%
O=C(c1csnn1)N1CCC2(CC1)CCN(c1ncccn1)CC2 | · | · | · | ? | 6% | ·
CCc1nc2c(OCc3ccccc3C)cccn2c1N(C)C(=O)C(C)C | -2% | 114 | · | 16µM* | 18µM* | 0%
O=[N+]([O-])c1cc(S(=O)(=O)N2CCCCCC2)ccc1Cl | 0% | -104* | -5% | 8.2µM* | ? | -3%
CCCCC(=O)N(C)c1c(CC)nc2c(OCC(=O)c3ccc(Cl)cc3Cl)cccn12 | ? | · | · | ? | 23µM* | -13%
Cc1cc(C[n+]2ccccc2)c2nsnc2c1 | -13% | -4 | -1% | 22µM* | ? | -25%
OC(CCc1ccncc1)c1ccccc1 (stereo not given) | ? | 18 | -3% | 0% | 6% | 10%
O=C(Nc1ccc(F)cc1)Nc1nnc(-c2ccncc2)s1 | ? | 2 | -2% | 21µM* | ? | -26%
COc1cc2[nH]c(=O)n(CCC(=O)N3CCN(Cc4ccccc4)CC3)c(=O)c2cc1OC | 5% | 15 | 4% | ? | -6% | -3%
Cc1cc(C)c(S(=O)(=O)N2CCN=C2c2ccccc2)c(C)c1 | -7% | 20 | 6% | 16µM* | ? | 0%
COc1ccccc1CCC(=O)Nc1ccc2c(c1)c(=O)n(C)n2Cc1cccc(C(F)(F)F)c1 | -4% | -12 | · | ? | 23µM* | -20%
CCN(CC)CCC(=O)N1C/C(=C/c2ccccc2)C(=O)/C(=C\c2ccccc2)C1 | 2.8µM* | -99* | · | 3.7µM* | 1.8µM* | -104%
CC(C)(C)NCC(=Cc1ccccc1)C(=O)c1ccccc1 | 8.9µM* | -102* | · | 2.1µM* | 2.1µM* | -100%
CCC(C)(C)C1CCC2(CC1)NC(=O)N(CC(=O)N(C)CCOc1ccc(Cl)cc1)C2=O (stereo not given) | -1% | 18 | 0%[0.505 µM] | 23µM* | ? | 2%
CC(C)c1cnc2c(c1SCc1cccc(C(F)(F)F)c1)c(=O)n(C)c(=O)n2C | 0% | · | 3% | 23µM* | ? | -17%
COc1ccc(CN2CCOc3ccc(C(O)c4cccnc4)cc3C2)c(F)c1 (stereo not given) | · | · | · | ? | 1%[9.04 µM] | ·
O=C(COC(=O)c1ccc(Cl)nc1)Nc1nnc(-c2ccccc2)o1 | 0% | 0 | 4%[0.505 µM] | -6% | -18% | -2%
NC(Cc1ccccc1)c1csc(Nc2ccc(C(F)(F)F)cn2)n1 (stereo not given) | ? | -53* | · | 21µM* | 21µM* | -84%
Cc1ccc(N(C)S(=O)(=O)c2nnc(NC(=O)C3CCCCC3)s2)cc1 | 0% | · | 0% | -11% | 4% | 7%
O=C(Cn1ccc2ccccc2c1=O)NCC(=O)N1CCN(c2ccc(F)cc2)CC1 | 13% | -1 | 0% | 1% | 2% | -4%
COc1cccc(N(C)C(=S)Oc2ccc3c(c2)CCCC3)n1 | · | · | -11% | -18% | ? | ·
CCOc1ccc2nc(SCC(=O)NC(=O)NCc3ccco3)sc2c1 | -18% | -4 | 3% | 26µM* | ? | -40%
CCOc1ccc(-n2c(SCC(=O)N3CCOCC3)nc3c([nH]c4ccccc43)c2=O)cc1 | 2% | · | -2% | ? | -17% | -3%
CCN(CC)c1ccc(/C=N/Nc2nn[nH]n2)cc1 | -26% | 8 | · | 12µM* | ? | -9%
SMILES | TGFb SMAD3 inh | IL1B secr inh | TDP1 block | TDP1 cell noCPT | TDP1 cell CPT | HepG2 tox
COc1ccc(CN2CCN(C(=O)C3CCC(CNS(=O)(=O)c4ccc(C)cc4)CC3)CC2)c(OC)c1OC (stereo not given) | ? | -12 | -2% | 21µM* | ? | -24%
CCOC(=O)C(C(C)=O)c1c(Br)c(O)c(O)c2c(C(=O)c3ccc(C)cc3)coc12 (stereo not given) | 10µM* | -27 | 0% | 2.6µM* | 2.9µM* | -41%
COc1ccc(CCn2c(=N)c(C(=O)NCC3CCCO3)cc3c(=O)n4ccccc4nc32)cc1OC (stereo not given) | -5% | ? | 2% | 2.9µM* | 7.3µM* | -19%
COc1cccc(CNc2nc3ccc(NC(C)=O)cc3s2)c1 | 2% | 28 | · | -12% | -9% | -4%
CCCCNCc1cc(Br)c(OCc2cccs2)c(OC)c1 | ? | -25 | 0% | ? | ? | -71%
Cc1sc2nc(CSCC(=O)N(C)c3ccccc3)[nH]c(=O)c2c1C | 19% | -10 | 8% | 16µM* | 23µM* | -1%
Cc1[nH]c2ccccc2c1C(C[N+](=O)[O-])c1cccc(O)c1 (stereo not given) | ? | -7 | 2% | ? | ? | -1%
COc1cccc(Oc2nc(N)ncc2[N+](=O)[O-])c1 | -3% | -73* | -1% | -18% | -19% | -6%
C/C(O)=C(\N=Nc1cc(C)ccc1O)C(N)=O | -21% | 30 | 8% | 21µM* | ? | -31%
Cc1ccc(C2c3[nH]c4ccccc4c3CCN2C(=O)Nc2ccc(C)c(C)c2)cc1 (stereo not given) | 23% | · | 13% | ? | ? | -16%
CCN(CC)CCNC(=O)C1CCCN(c2nnc(C)c3c(C)n(-c4ccc(Cl)cc4)nc23)C1 (stereo not given) | -14% | · | 3% | ? | ? | -17%
CCc1ccc(N(CC)C(=O)c2sc3nc4n(c(=O)c3c2C)CCCC4)cc1 | ? | · | 5% | 21µM* | 26µM* | -47%
Cc1cc(OC(C)C(=O)Nc2cccc(-c3nc4ccccc4o3)c2)cc(C)c1Cl (stereo not given) | -5% | · | -13% | 16µM* | ? | -7%
COc1ccc(-c2ccc(NS(=O)(=O)c3ccc(NC(C)=O)cc3)cc2)nn1 | 27% | · | 7% | ? | ? | -4%
